Assay results as given in PubChem BioAssay AID1719 (National Center for Advancing Translational Sciences (NCATS), 2009).
The other results are listed elsewhere or left out. Records with an inconclusive call do not appear. Activity calls are given as the source filed them.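 Rule for the calls: active = compounds whose electron micrographs showed tau fibrils broken into shorter filaments or fragments, graded high on fibril breakup; inconclusive = micrographs gave an unclear fibril picture; inactive = the rest.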

Each compound was assayed against Microtubule-associated protein tau (Homo sapiens) (UniProt P10636) (assay: Transmission Electron Microscopy Assay for Inhibitors of Tau Fibrillization). Conditions: recombinant tau K18 P301L (four-repeat tau fragment) fibrillization, TEM grading; hits give high values.
From the text: NIH Molecular Libraries Probe Production Network [MLPCN] NIH Chemical Genomics Center [NCGC] MLPCN Grant: X01 MH083262-01 Assay Provider: Carlo Ballatore, University of Pennsylvania NCGC Assay Overview: The microtubule-associated protein tau is an abundant protein in the axons of neurons that stabilizes microtubules. With its ability to modulate microtubule dynamics, tau contributes directly or indirectly, to key structural and regulatory cellular functions. Particularly important is the influence tau exerts on axonal transport, which allows signaling molecules, trophic factors and other essential cellular constituents to travel along the axons. Under pathological conditions, tau becomes sequestered into insoluble aggregates called neurofibrillary tangles. This phenomenon is believed to have pathological consequences by promoting axonal transport deficits that ultimately lead to synaptic dysfunction and neuronal loss. The ability of compounds to block tau fibrillization was visualized using transmission electron microscopy (TEM). Samples from the tau ThT confirmation assay treated with 100 uM compound (AID 1558) were centrifuged and imaged using TEM. […]

Microtubule-associated protein tau (Homo sapiens), sequence (P10636 561-689 P618L limits assumed): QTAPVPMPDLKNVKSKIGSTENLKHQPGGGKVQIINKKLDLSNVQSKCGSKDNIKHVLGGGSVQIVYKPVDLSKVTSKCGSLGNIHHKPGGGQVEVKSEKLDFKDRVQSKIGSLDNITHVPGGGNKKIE

| SMILES | fibril grade (0 = clumped fibrils, 4 = only tiny pieces) |
| --- | --- |
| CCN(CC)c1ccc2oc(=O)c(C)nc2c1 | 4 (active) |
